Data from PubChem BioAssay (EPA / NIEHS).
Records with an inconclusive call do not appear. The source made the active and inactive calls. How the source made its calls, unless noted: active means hit-call score of the fitted dose curve at least 0.9, where 1 is the maximum; inactive means score below 0.9.

Legend:
[1] = molecular target: Peroxisome proliferator-activated receptor gamma (Homo sapiens) (UniProt P37231); assay: OT_PPARg_PPARgSRC1_0480: Odyssey Thera (OT) 8-hour Protein-Complementation Assay for Peroxisome Proliferator-activated Receptor Gamma / SRC-1 Co-activator (AID 2283387; active means hit-call score of the fitted dose curve at least 0.9, where 1 is the maximum;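 further: nuclear to cytoplasmic split Venus YFP fluorescence ratio reporting PPARg SRC-1 interaction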)
In short: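 Protein-fragment complementation in HEK293T: Venus YFP halves (residues 1-158, 159-239, mutated to IFP1/IFP2) fused to PPARg/SRC-1. 8 h exposure; N/C ratio at 488 nm; DMSO negative control.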

[2] = molecular target: Peroxisome proliferator-activated receptor gamma (Homo sapiens) (UniProt P37231); assay: OT_PPARg_PPARgSRC1_1440: Odyssey Thera (OT) 24-hour Protein-Complementation Assay for Peroxisome Proliferator-activated Receptor Gamma/ SRC-1 Co-activator (AID 2283388; active means hit-call score of the fitted dose curve at least 0.9, where 1 is the maximum;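 further: nuclear to cytoplasmic ratio of reconstituted Venus YFP fluorescence in fixed imaged cells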)
In short: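 Transient HEK293T, YFP fragments 1-158/159-239 (mutant IFP1/IFP2) fused to PPARg/SRC-1; 24 h dosing; fix 4% formaldehyde, Draq5; Opera imaging 488/635 nm; N/C ratio, gain vs DMSO.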

[3] = CEETOX_H295R_11DCORT: CeeTox H295R High-throughput Steroidogenesis Assay for 11-Deoxycortisol (11DCORT) (AID 2283432); settings: actives raise or lower the signal
In short: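 Adrenal carcinoma line H295R, run per OECD 456 with minor changes, was forskolin-stimulated (10 uM, 48 h) before a 48 h chemical exposure at 0.1% DMSO. Secreted 11-deoxycortisol was quantified by HPLC-MS/MS.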

[4] = CEETOX_H295R_OHPREG: CeeTox H295R High-throughput Steroidogenesis Assay for OH-Pregnenolone (OHPREG) (AID 2283434); settings: actives raise or lower the signal
In short: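 Readout: HPLC-MS/MS of 17alpha-hydroxypregnenolone in medium after 48 h chemical exposure of H295R cells pretreated with forskolin. Values fitted bidirectionally relative to DMSO; chemicals reducing viability to 20–70% were retested after 10-fold dilution.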

[5] = CEETOX_H295R_OHPROG: CeeTox H295R High-throughput Steroidogenesis Assay for OH-Progesterone (OHPROG) (AID 2283435); settings: actives raise or lower the signal;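 on AC50: human adrenal H295R cells primed 48 h with 10 µM forskolin; 17alpha-hydroxyprogesterone secreted into medium measured by HPLC-MS/MS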
In short: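 Steps: seed H295R cells and adhere overnight; stimulate with 10 uM forskolin for 48 h; replace with chemical-containing medium (0.1% DMSO) for 48 h; extract medium with MTBE; quantify 17alpha-hydroxyprogesterone by reverse-phase C18 HPLC-MS/MS against a 7-point curve.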

[6] = CEETOX_H295R_CORTIC: CeeTox H295R High-throughput Steroidogenesis Assay for Corticosterone (CORTIC) (AID 2283437); settings: actives raise or lower the signal;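 further: corticosterone secreted into medium quantified by mass spectrometry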;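 on AC50: human H295R adrenal cells prestimulated with forskolin before chemical exposure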
In short: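 Steps: seed H295R, adhere overnight; 10 uM forskolin 48 h; replace with chemical (0.1% DMSO) 48 h; extract medium with MTBE; quantify corticosterone by HPLC-MS/MS; score bidirectionally vs DMSO.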

[7] = CEETOX_H295R_CORTISOL: CeeTox H295R High-throughput Steroidogenesis Assay for Cortisol (AID 2283438); settings: actives raise or lower the signal;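 further: cortisol secreted into medium quantified by LC-MS/MS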
In short: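 Cortisol synthesis by H295R cells is measured 48 h after chemical dosing, following a 48 h stimulation with 10 uM forskolin. Hormone is extracted and quantified by HPLC-MS/MS, and activity is fitted bidirectionally against the DMSO control.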

[8] = CEETOX_H295R_PROG: CeeTox H295R High-throughput Steroidogenesis Assay for Progesterone (PROG) (AID 2283442); settings: actives raise or lower the signal
In short: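 Adrenal H295R line, forskolin-stimulated (10 uM, 48 h) before dosing. 48 h exposure, 0.1% DMSO vehicle. Secreted progesterone by reverse-phase HPLC with ESI+ MS/MS quantification; DMSO-normalised bidirectional curve fit.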

[9] = read-out: Tumor necrosis factor receptor superfamily member 6 (Homo sapiens) (UniProt P25445); assay: LTEA_HepaRG_FAS: Life Technologies and Expression Analysis (LTEA) Assay for Fas cell surface death receptor (FAS) using HepaRG (AID 2283447); settings: mRNA level, 48 h; actives raise or lower the signal
In short: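 Differentiated human HepaRG cells, pre-cultured 48 h, were exposed in duplicate for 48 h to 8-point half-log concentrations (top 100 uM, 0.5% DMSO) in serum-free induction medium; FAS mRNA measured by qRT-PCR, normalized to ACTB/GAPDH/POLR2A, bidirectional fit versus DMSO.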

[10] = read-out: Fatty acid synthase (Homo sapiens) (UniProt P49327); assay: LTEA_HepaRG_FASN: Life Technologies and Expression Analysis (LTEA) Assay for Fatty Acid Synthase (FASN) using HepaRG (AID 2283448); settings: mRNA level, 48 h; actives raise or lower the signal
In short: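 Cells were plated, cultured 48 h, switched to serum-free induction medium, then dosed in duplicate (max 100 uM, half-log dilutions, 0.5% DMSO) for 48 h. RNA was then isolated and FASN quantified by qRT-PCR.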

[11] = read-out: Cyclin Dependent Kinase Inhibitor 1A (CDKN1A), CDKN1A (gene 1026); assay: LTEA_HepaRG_CDKN1A: Life Technologies and Expression Analysis (LTEA) Assay for Cyclin Dependent Kinase Inhibitor 1A (CDKN1A) using HepaRG (AID 2283450); settings: mRNA level, 48 h; actives raise or lower the signal
In short: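 Cryopreserved HepaRG cells were plated and cultured 48 h, then switched to serum-free induction medium. Chemicals (eight half-log concentrations, top 100 uM, 0.5% DMSO) were applied for 48 h. Lysates underwent qRT-PCR for CDKN1A with housekeeping normalization.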

[12] = read-out: Cyclin D1 (CCND1), CCND1 (gene 595); assay: LTEA_HepaRG_CCND1: Life Technologies and Expression Analysis (LTEA) Assay for Cyclin D1 (CCND1) using HepaRG (AID 2283451); settings: mRNA level, 48 h; actives raise or lower the signal
In short: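 Human liver HepaRG line; 48 h dosing, 8 conc. ≤100 uM, 0.5% DMSO; TaqMan qRT-PCR mRNA, 3 housekeeping genes; bidirectional curve fit vs DMSO.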

[13] = read-out: catalase (CAT), CAT (gene 847); assay: LTEA_HepaRG_CAT: Life Technologies and Expression Analysis (LTEA) Assay for catalase (CAT) using HepaRG (AID 2283452); settings: mRNA level, 48 h; actives raise or lower the signal
In short: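 Differentiated HepaRG cells in serum-free induction medium were dosed 48 h in duplicate, eight half-log concentrations from 100 uM in 0.5% DMSO. Transcript measured by TaqMan qRT-PCR, normalised to ACTB/GAPDH/POLR2A, fitted bidirectionally against DMSO.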

[14] = read-out: flavin-containing dimethylaniline monooxygenases 3 (FMO3), FMO3 (gene 2328); assay: LTEA_HepaRG_FMO3: Life Technologies and Expression Analysis (LTEA) Assay for flavin-containing dimethylaniline monooxygenases 3 (FMO3) using HepaRG (AID 2283453); settings: mRNA level, 48 h; actives raise or lower the signal
In short: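 FMO3 transcript quantified by TaqMan qRT-PCR against three housekeeping genes after 48 h chemical exposure of HepaRG cells. Eight-point half-log series, top 100 uM, 0.5% DMSO vehicle; phenobarbital 1mM induction control; up- or down-regulation fitted.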

[15] = read-out: Cytochrome P450 (CYP1A1), CYP1A1 (gene 1543); assay: LTEA_HepaRG_CYP1A1: Life Technologies and Expression Analysis (LTEA) Assay for Cytochrome P450 (CYP1A1) using HepaRG (AID 2283454); settings: mRNA level, 48 h; actives raise or lower the signal
In short: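 Induction of CYP1A1 mRNA in a human hepatic cell line was measured 48 h after dosing, with 1 mM phenobarbital as induction positive control and 0.5% DMSO vehicle as baseline for bidirectional curve fitting.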

[16] = CEETOX_H295R_DOC: CeeTox H295R High-throughput Steroidogenesis Assay for DOC (AID 2283439); settings: actives raise or lower the signal
In short: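 Steps: seed H295R, adhere overnight; 10 uM forskolin 48 h; replace with chemical medium (0.1% DMSO) 48 h; collect medium, MTBE extraction, HPLC-MS/MS for DOC. Viability then checked by MTT; cytotoxic chemicals diluted until viability ≥70%.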

[17] = read-out: Cyclin D2 (CCND2), CCND2 (gene 894); assay: LTEA_HepaRG_CCND2: Life Technologies and Expression Analysis (LTEA) Assay for Cyclin D2 (CCND2) using HepaRG (AID 2283449); settings: mRNA level, 48 h; actives raise or lower the signal;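 further: CCND2 transcript measured by TaqMan qRT-PCR and normalised to three housekeeping genes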
In short: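 In this HepaRG study, an eight-point concentration series (max 100 uM, 0.5% DMSO) is applied for 48 h. CCND2 mRNA change is derived by qRT-PCR normalised to ACTB, GAPDH and POLR2A.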

Measured: AC50

Chain of Fatty acid synthase (Homo sapiens) (P49327 whole entry, looked up): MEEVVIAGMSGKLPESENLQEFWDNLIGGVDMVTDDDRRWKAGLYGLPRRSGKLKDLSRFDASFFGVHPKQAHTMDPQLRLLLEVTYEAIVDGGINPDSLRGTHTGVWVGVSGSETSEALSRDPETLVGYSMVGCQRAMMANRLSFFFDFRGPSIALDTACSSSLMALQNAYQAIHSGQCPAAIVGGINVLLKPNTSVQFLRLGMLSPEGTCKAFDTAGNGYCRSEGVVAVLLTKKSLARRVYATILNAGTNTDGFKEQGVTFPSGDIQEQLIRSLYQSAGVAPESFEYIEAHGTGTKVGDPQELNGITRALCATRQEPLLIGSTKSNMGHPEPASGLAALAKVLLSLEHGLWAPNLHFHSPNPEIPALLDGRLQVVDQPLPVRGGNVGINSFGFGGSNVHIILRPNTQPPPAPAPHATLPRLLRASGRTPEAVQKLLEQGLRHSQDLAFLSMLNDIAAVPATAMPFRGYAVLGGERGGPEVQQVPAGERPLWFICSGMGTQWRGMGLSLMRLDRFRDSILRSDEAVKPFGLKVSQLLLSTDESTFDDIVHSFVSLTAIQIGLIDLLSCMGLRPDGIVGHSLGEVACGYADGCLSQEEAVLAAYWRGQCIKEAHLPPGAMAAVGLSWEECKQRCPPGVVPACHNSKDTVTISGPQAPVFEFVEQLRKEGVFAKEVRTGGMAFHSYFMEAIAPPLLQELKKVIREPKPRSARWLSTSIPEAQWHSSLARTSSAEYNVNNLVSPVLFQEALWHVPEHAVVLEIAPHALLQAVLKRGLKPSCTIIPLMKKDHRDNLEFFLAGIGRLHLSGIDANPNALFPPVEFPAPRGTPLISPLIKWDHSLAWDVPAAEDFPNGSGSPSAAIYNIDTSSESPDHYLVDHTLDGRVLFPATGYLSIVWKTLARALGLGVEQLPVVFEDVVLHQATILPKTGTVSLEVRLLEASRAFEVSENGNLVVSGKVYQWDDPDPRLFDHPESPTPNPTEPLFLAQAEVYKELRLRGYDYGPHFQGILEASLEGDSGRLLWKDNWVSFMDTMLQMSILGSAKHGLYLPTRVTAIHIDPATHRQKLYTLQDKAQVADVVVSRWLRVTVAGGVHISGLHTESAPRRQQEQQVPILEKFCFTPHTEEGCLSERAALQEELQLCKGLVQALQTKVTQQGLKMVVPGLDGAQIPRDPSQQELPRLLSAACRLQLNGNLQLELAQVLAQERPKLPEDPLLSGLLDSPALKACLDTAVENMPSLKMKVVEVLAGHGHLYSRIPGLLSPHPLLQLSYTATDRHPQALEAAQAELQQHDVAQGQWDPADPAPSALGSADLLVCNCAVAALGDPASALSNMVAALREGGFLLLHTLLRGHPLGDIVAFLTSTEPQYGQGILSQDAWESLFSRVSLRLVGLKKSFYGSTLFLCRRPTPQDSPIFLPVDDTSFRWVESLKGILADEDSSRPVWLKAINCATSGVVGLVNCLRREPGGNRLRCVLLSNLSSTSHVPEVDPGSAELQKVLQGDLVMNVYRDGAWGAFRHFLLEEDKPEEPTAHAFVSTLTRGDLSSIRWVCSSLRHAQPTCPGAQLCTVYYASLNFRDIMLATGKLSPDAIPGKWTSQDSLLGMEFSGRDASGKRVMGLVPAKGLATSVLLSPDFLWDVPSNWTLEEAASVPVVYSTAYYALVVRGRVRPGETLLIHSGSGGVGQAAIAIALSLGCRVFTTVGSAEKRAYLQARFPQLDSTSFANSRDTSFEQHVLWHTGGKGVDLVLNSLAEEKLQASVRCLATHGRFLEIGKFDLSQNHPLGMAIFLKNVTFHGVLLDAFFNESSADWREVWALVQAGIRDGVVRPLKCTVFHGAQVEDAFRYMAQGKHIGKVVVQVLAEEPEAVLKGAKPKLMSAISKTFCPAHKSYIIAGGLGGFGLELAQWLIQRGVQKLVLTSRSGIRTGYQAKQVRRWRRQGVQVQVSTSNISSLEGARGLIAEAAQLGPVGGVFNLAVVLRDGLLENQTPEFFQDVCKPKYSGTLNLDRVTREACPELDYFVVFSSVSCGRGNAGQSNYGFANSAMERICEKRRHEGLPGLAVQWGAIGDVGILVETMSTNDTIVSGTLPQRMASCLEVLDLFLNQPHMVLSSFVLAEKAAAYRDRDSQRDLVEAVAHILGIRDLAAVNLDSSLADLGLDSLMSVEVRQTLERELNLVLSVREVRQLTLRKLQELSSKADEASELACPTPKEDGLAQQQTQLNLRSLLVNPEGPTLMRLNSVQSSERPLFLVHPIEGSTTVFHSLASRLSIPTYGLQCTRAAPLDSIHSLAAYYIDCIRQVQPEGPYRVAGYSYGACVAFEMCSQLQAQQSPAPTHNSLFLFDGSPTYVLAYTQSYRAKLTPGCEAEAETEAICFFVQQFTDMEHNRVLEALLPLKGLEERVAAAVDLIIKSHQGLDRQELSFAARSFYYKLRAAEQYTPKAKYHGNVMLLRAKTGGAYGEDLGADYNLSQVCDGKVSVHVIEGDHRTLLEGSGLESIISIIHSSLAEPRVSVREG
Chain of Peroxisome proliferator-activated receptor gamma (Homo sapiens) (P37231 whole entry, looked up, the tested form may be a part): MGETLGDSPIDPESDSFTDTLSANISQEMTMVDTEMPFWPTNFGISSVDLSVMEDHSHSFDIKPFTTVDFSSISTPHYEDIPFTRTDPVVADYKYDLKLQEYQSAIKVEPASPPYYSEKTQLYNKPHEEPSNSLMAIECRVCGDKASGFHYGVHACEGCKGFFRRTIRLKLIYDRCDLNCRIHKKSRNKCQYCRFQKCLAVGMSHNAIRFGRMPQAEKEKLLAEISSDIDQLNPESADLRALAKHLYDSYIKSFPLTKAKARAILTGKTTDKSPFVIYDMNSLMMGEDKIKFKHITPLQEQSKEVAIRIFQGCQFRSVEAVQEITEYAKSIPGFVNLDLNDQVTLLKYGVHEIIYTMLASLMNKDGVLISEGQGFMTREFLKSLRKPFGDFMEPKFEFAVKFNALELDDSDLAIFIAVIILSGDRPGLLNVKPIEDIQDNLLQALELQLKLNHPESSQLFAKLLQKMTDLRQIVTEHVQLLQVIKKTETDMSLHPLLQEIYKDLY

CC(C)=CCCC(C)=CC=O
inactive: [1] | [2] | [3] | [4] | [5] | [8] | [9] | [10] | [11] | [12] | [13] | [14]
active: [6] 78.6 µM | [7] 75 µM | [15] 63.9 µM

COc1ccc(/C=C/S(=O)(=O)NC(=O)c2ccc(C)cc2Cl)cc1
active: [2] 60.6 µM | [5] 17.7 µM | [15] 50 µM
inactive: [1] | [3] | [4] | [6] | [7] | [16] | [8] | [9] | [10] | [17] | [11] | [13] | [14]

CC1=CC(=O)CC(C)(C)C1
inactive: [1] | [2] | [3] | [4] | [5] | [6] | [7] | [16] | [8] | [9] | [10] | [17] | [11] | [13] | [14] | [15]

C1=CCCC=CCCC=CCC1
inactive: [1] | [2] | [9] | [10] | [17] | [11] | [12] | [13] | [14] | [15]
